Thermal melting temperature data for 18 sequences are collected here from the supplement of paper PMC7726561.

The chains are these.
B1: unnamed (peptide)
chain: HWDPQEVTL
B2: unnamed (peptide)
chain: KYDPNVYSI
B3: unnamed (peptide)
chain: TFDPVTKVL
B4: unnamed (peptide)
chain: IWDVSVNSV
B5: unnamed (peptide)
chain: IWEPLAVKL
B6: unnamed (peptide)
chain: FYDPDVGNF
B7: unnamed (peptide)
chain: LYDVPANSM
B8: unnamed (peptide)
chain: IYDSVKVYF
B9: unnamed (peptide)
chain: AFDEAIAEL
B10: unnamed (peptide)
chain: LYDPVISKL
B11: unnamed (peptide)
chain: TFDVAPSRL
B12: unnamed (peptide)
chain: KFDDGAVFL
B13: unnamed (peptide)
chain: TFDDIVHSF
B14: unnamed (peptide)
chain: IYDKFIAQL
B15: unnamed (peptide)
chain: SYMEVPTYL
B16: unnamed (peptide)
chain: YYEEQHPEL
B17: unnamed (peptide)
chain: FFDEESYSL
B18: unnamed (peptide)
chain: LFDKSINEF

The first assay concerns the target HLA-C*04:01. Nature of the assay: thermal melting temperature (Tm) of peptide-HLA complex; higher = more thermostable pHLA complex. To be noted: C1R-A*02:01. The essentials: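 Lysates of C1R-A*02:01 or C1R-B*07:02 cells (5 × 10^7 cell equivalents per replicate) were heated 10 min in triplicate at 37–73 °C and then cooled on ice. They were immunoprecipitated overnight at 4 °C with W6/32–protein A sepharose, and acid-eluted peptides were spiked with iRT peptides and quantified by DIA-MS. Peak areas were iRT-normalised, outlier-corrected and expressed as median fold-change versus 37 °C. Tm is the transition midpoint of a least-squares logistic sigmoid fit; fits required R^2 > 0.85.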
Turning to B1, the thermal melting temperature turned out to be 58.9 °C.
The same measure, in the same setting: as for B2, the figure is 50.6 °C; as for B3, 51.4 °C; as for B4, 50.8 °C.
Still for that read-out and setting: as for B5, the figure is 47.3 °C; as for B6, 50.9 °C.
On the same count and under the same terms, as for B7, the figure is 51.1 °C; as for B8, 56.8 °C; as for B9, 58.4 °C.
Consider B10, for which the thermal melting temperature was determined as 56.9 °C.
On the same count and under the same terms, as for B11, the figure is 52.3 °C; as for B12, 60.9 °C; as for B13, 54.2 °C.
On the same count and under the same terms, as for B14, the figure is 52.5 °C; as for B15, 54.8 °C.
For the sequence B16, the thermal melting temperature was 48.6 °C.
Same read-out and setting: as for B17, the figure is 45 °C; as for B18, 56.3 °C.

Staying with this assay, now noted: C1R-B*07:02.
In turn, B1 gave a thermal melting temperature of 57.7 °C.
Same read-out and setting: as for B2, the figure is 55.2 °C; as for B3, 51.5 °C; as for B4, 58.7 °C.
Regarding B5, the thermal melting temperature was found to be 47.2 °C.
Same read-out and setting: as for B6, the figure is 51.2 °C.
Still for that read-out and setting: as for B7, the figure is 57.6 °C.
Turning to B8, the thermal melting temperature worked out at 57 °C.
Sequence B9 yielded a thermal melting temperature of 62.7 °C.
The same measure, in the same setting: as for B10, the figure is 57.3 °C; as for B11, 52.4 °C; as for B12, 60.4 °C.
Still for that read-out and setting: as for B13, the figure is 55.3 °C; as for B14, 54.5 °C; as for B15, 61 °C.
B16 yielded a thermal melting temperature of 47 °C.
The sequence B17 yielded a thermal melting temperature of 43.7 °C.
Same read-out and setting: as for B18, the figure is 57.2 °C.
